In the supplement of paper PMC9694430:
Several values for one entry are separate records, joined by “and”; a condition that tells them apart may be missing. Equal entries are not always repeated.

Tests used:
Test in all cases: thermal shift delta Tm vs DMSO control; higher = stronger stabilization (binding)
Conditions in all cases: 12.5 µM; protein concentration 2 µM
LOC_OS01G57100-cb003 = test system: LOC_OS01G57100-cb003
Procedure, shortened: (§1)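 Heating from 25°C to 95°C at 0.05°C/s, fluorescence was recorded for 19.5 μl wells of 2 μM E. coli-expressed, purified rice kinase domain in 100 mM potassium phosphate pH 7.5, 150 mM NaCl, 10% glycerol and 5 × SYPRO Orange with compound in DMSO. Boltzmann fits gave melting temperatures for this differential scanning fluorimetry assay. The shift reported is the mean of three replicates against the DMSO-only protein.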

LOC_OS01G60330-cb001 = test system: LOC_OS01G60330-cb001
Procedure, shortened: as §1

LOC_OS01G60700-cb002 = test system: LOC_OS01G60700-cb002
Procedure, shortened: as §1

LOC_OS01G63280-cb003 = test system: LOC_OS01G63280-cb003
Procedure, shortened: as §1

LOC_OS01G67340-cb003 = test system: LOC_OS01G67340-cb003
Procedure, shortened: as §1

LOC_OS01G70970-cb002 = test system: LOC_OS01G70970-cb002
Procedure, shortened: as §1

LOC_OS02G07810-cb001 = test system: LOC_OS02G07810-cb001
Procedure, shortened: as §1

LOC_OS02G08530-cb003 = test system: LOC_OS02G08530-cb003
Procedure, shortened: as §1

LOC_OS02G14120-cb001 = test system: LOC_OS02G14120-cb001
Procedure, shortened: as §1

LOC_OS02G17970-cb001 = test system: LOC_OS02G17970-cb001
Procedure, shortened: as §1

LOC_OS02G45750-cb003 = test system: LOC_OS02G45750-cb003
Procedure, shortened: as §1

LOC_OS02G54510-cb004 = test system: LOC_OS02G54510-cb004
Procedure, shortened: as §1

LOC_OS03G04050-cb001 = test system: LOC_OS03G04050-cb001
Procedure, shortened: as §1

LOC_OS03G12390-cb001 = test system: LOC_OS03G12390-cb001
Procedure, shortened: as §1

LOC_OS03G27990-cb004 = test system: LOC_OS03G27990-cb004
Procedure, shortened: as §1

LOC_OS03G50450-cb001 = test system: LOC_OS03G50450-cb001
Procedure, shortened: as §1

LOC_OS03G50810-cb003 = test system: LOC_OS03G50810-cb003
Procedure, shortened: as §1

LOC_OS04G35114-cb001 = test system: LOC_OS04G35114-cb001
Procedure, shortened: as §1

LOC_OS04G38480-cb003 = test system: T1, LOC_OS04G38480-cb003
T1 sequence (whole entry): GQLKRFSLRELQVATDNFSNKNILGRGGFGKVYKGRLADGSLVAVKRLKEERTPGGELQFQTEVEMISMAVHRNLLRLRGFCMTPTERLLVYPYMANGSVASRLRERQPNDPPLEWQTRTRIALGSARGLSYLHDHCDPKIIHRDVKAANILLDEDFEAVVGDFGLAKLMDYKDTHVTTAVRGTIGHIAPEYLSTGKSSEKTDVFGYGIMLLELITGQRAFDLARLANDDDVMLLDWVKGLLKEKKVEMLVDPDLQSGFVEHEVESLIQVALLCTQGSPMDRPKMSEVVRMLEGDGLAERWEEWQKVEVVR
Procedure, shortened: as §1

LOC_OS04G41100-cb001 = test system: T2, LOC_OS04G41100-cb001
T2 sequence (whole entry): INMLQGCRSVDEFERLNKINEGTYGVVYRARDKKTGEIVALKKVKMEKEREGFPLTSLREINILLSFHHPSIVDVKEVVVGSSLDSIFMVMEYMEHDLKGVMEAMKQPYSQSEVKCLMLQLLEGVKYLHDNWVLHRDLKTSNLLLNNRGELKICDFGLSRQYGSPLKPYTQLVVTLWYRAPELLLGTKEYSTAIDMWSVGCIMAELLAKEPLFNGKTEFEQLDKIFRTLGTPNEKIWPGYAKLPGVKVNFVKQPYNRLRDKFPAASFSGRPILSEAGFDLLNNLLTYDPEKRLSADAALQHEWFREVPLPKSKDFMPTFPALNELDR
Procedure, shortened: as §1
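Also: purified Escherichia coli-expressed rice kinase domain construct.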

Structure (SMILES) | thermal shift delta Tm (LOC_OS01G57100-cb003) | thermal shift delta Tm (LOC_OS01G60330-cb001) | thermal shift delta Tm (LOC_OS01G60700-cb002) | thermal shift delta Tm (LOC_OS01G63280-cb003) | thermal shift delta Tm (LOC_OS01G67340-cb003) | thermal shift delta Tm (LOC_OS01G70970-cb002) | thermal shift delta Tm (LOC_OS02G07810-cb001) | thermal shift delta Tm (LOC_OS02G08530-cb003) | thermal shift delta Tm (LOC_OS02G14120-cb001) | thermal shift delta Tm (LOC_OS02G17970-cb001) | thermal shift delta Tm (LOC_OS02G45750-cb003) | thermal shift delta Tm (LOC_OS02G54510-cb004) | thermal shift delta Tm (LOC_OS03G04050-cb001) | thermal shift delta Tm (LOC_OS03G12390-cb001) | thermal shift delta Tm (LOC_OS03G27990-cb004) | thermal shift delta Tm (LOC_OS03G50450-cb001) | thermal shift delta Tm (LOC_OS03G50810-cb003) | thermal shift delta Tm (LOC_OS04G35114-cb001) | thermal shift delta Tm (LOC_OS04G38480-cb003) | thermal shift delta Tm (LOC_OS04G41100-cb001)
O=C(NCc1ccccc1)c1csc(Nc2ccncn2)n1 [Thiazovivin] | 1.74 °C | 1.17 °C | 0.63 °C | 0.81 °C | 0.47 °C | 0.09 °C | 1.58 °C | 0.69 °C | 0.71 °C | 1.26 °C | 0.91 °C | 0.46 °C | 0.67 °C | 1.49 °C | 0.04 °C | 0.18 °C | 0.53 °C | 1.56 °C | 0.41 °C | 0.67 °C
CC(C)n1nc(-c2cc3cc(O)ccc3[nH]2)c2c(N)ncnc21 [Torkinib (PP242)] | 0.56 °C | 1.53 °C | 1.1 °C | 3.14 °C | 1.04 °C | 0.66 °C | 0.64 °C | 0.63 °C | 0.74 °C | 0.57 °C | 1.42 °C | 0.85 °C | 0.29 °C | 2.95 °C | 0.64 °C | 0.48 °C | 0.71 °C | 5.09 °C | 1.25 °C | 0.2 °C
C=CC(=O)Nc1cccc(Nc2nc(Nc3ccc(OCCOC)cc3)ncc2F)c1 | 1.56 °C | 8.86 °C | 1.84 °C | 0.22 °C | 0.42 °C | 1.81 °C | 0.8 °C | 3.49 °C | 9.32 °C | 0.13 °C | 0 °C | 1.8 °C | 1.14 °C | 6.16 °C | 1.06 °C | 3.26 °C | 3.81 °C | 3.89 °C | 3.75 °C | 1 °C
CCNC(=O)Nc1ccc(-c2nc3c(c(N4CCOC[C@@H]4C)n2)CCN(C2COC2)C3)cc1 | 1.02 °C | 0.52 °C | 0.42 °C | 0.65 °C | 0.16 °C | 0.23 °C | 0.04 °C | 0.71 °C | -0.29 °C | -0.11 °C | 1.07 °C | 0.26 °C | 0.61 °C | -0.06 °C | 0.78 °C | 0.68 °C | 0.23 °C | 0.56 °C | -0.03 °C | 0.46 °C
O=c1cc(N2CCOCC2)oc2c1ccc1ccccc12 | -0.21 °C | -0.04 °C | 0.19 °C | 0.17 °C | 0.3 °C | -0.28 °C | 0.45 °C | 0.22 °C | 1.47 °C | 0.01 °C | 0.57 °C | 0.45 °C | 0.58 °C | 1.07 °C | 0.27 °C | 0.43 °C | 0.29 °C | 0.64 °C | 2.01 °C | 0.31 °C
Nc1ncnc2n[nH]c(Nc3ccc(F)cc3)c12 | 1 °C | 1.15 °C | 0.86 °C | 3.22 °C | 0.86 °C | 0.93 °C | 0.46 °C | 1.06 °C | 3.5 °C | 0.76 °C | 4.8 °C | 0.26 °C | 0.25 °C | 2.15 °C | 3.38 °C | 0.1 °C | 0.92 °C | 5.47 °C | 0.62 °C | 0.32 °C
c1cc(-c2cnn3cc(-c4ccc(OCCN5CCCCC5)cc4)cnc23)ccn1 [Dorsomorphin 2HCl] | -0.53 °C | 4.55 °C | 0.2 °C | 1.5 °C | 6.09 °C | 8.77 °C | 0.33 °C | 2.18 °C | 8.01 °C | -0.02 °C | 15.2 °C | 0.73 °C | 0.67 °C | 1.8 °C | 9.39 °C | 1.81 °C | 7.51 °C | 9.17 °C | 3.72 °C | 3.16 °C
O=C(Nc1cccc(C(F)(F)F)c1)c1cccc2cc(Oc3cc(CO)ncn3)ccc12 | 1.09 °C | 0.76 °C | 1.22 °C | 2.3 °C | 0.38 °C | 0.5 °C | 0.69 °C | 0.95 °C | 0.55 °C | 1.28 °C | 0.82 °C | 0.52 °C | 0.59 °C | -0.09 °C | 0.52 °C | 0.11 °C | 0.03 °C | 0.55 °C | 1.4 °C | 0.37 °C
COc1cccc2cc(-c3nc([C@H]4CC[C@H](C(=O)O)CC4)n4ncnc(N)c34)[nH]c12 | 2.68 °C | 0.91 °C | 0.9 °C | 1.4 °C | 1.05 °C | 0.4 °C | 1.58 °C | 1.17 °C | 0.19 °C | 0.71 °C | 0.26 °C | 0.38 °C | 0.31 °C | 0.34 °C | 0.03 °C | 0.32 °C | 0.58 °C | 3.43 °C | 0.98 °C | 0.32 °C
CC1=C(C(=O)Nc2cc3cn[nH]c3cc2F)C(c2ccc(C(F)(F)F)cc2)CC(=O)N1 (stereo not given) | 1.21 °C | 0.48 °C | 0.2 °C | 2.09 °C | -0.48 °C | 0.04 °C | 0.72 °C | 0.55 °C | 0.25 °C | 0.19 °C | 0.16 °C | 0.13 °C | 0.03 °C | 0.32 °C | -0.07 °C | 0.15 °C | 0.56 °C | 0.15 °C | 0 °C | 0.48 °C
C[C@@H]1CCN(C(=O)CC#N)C[C@@H]1N(C)c1ncnc2[nH]ccc12 | 1.55 °C and 1.07 °C | 0.87 °C and 1.25 °C | 0.98 °C and 1.64 °C | 0.28 °C and 0.78 °C | 0.15 °C and 0.3 °C | 0.37 °C and 0.59 °C | 0.22 °C and 0.98 °C | 0.94 °C and 0.96 °C | 0.97 °C and 0.47 °C | 0 °C and 1.09 °C | 0.35 °C and 0.85 °C | 0.3 °C and 0.25 °C | 0.21 °C and 0.74 °C | 0.19 °C and 0.26 °C | 0.12 °C and 0.5 °C | 0.32 °C and 0.68 °C | 0.11 °C and 0.63 °C | 0.38 °C and 0.48 °C | 0.3 °C and 0.6 °C | -0.01 °C and 0.47 °C
COc1cc2ccc(=O)oc2cc1O [Scopoletin] | 0.91 °C | 0.02 °C | -0.06 °C | -0.04 °C | -0.05 °C | 0.41 °C | -1.02 °C | 0.39 °C | 0.77 °C | 1.18 °C | 0.7 °C | 0.13 °C | 0.44 °C | 0.02 °C | 0.3 °C | 0.69 °C | 0.22 °C | 0.41 °C | 0.05 °C | 0.47 °C
Cc1cc(C(C)Nc2ccccc2)c2nc(N3CCOCC3)cc(=O)n2c1 (stereo not given) | 0.23 °C | 1.22 °C | 0.52 °C | -0.26 °C | -0.69 °C | 0.34 °C | 0.27 °C | 0.37 °C | 0 °C | 0.24 °C | -0.62 °C | 0.09 °C | 0.44 °C | -0.12 °C | 0.21 °C | 0.33 °C | -0.02 °C | 0.33 °C | 0.36 °C | 0.33 °C
